Laboratory results: ChEMBL document CHEMBL4513216, “Probing the Open Global Health Chemical Diversity Library for Multistage-Active Starting Points for Next-Generation Antimalarials” (ACS Infect Dis, 2020)
Screen size: about 69,000 compounds; about 8,600 (12%) showed an effect of 50% or more. The entries come from a sample that favours strong results as a whole.

tested on: Plasmodium berghei; experiment: Screen against P. berghei liver stage (PbLuc), transformed with Luciferase, at 10uM; type: functional, HepG2; details: tested at 10 uM

| SMILES | INHIBITION [%] |
| --- | --- |
| CNC(=O)[C@H]1C[C@@H]2CN(Cc3csc(C)n3)C[C@@H]2N1S(C)(=O)=O | 28.5 |
| CCCOCC1CCN(C(=O)c2cnc(C)nc2O)C1 (centres undefined) | 35.8 |
| O=C(Cn1nc(-c2ccc(F)cc2)oc1=O)NCc1ccncc1 | -6.79 |
| CCn1cc(NC(=O)C2CCN(Cc3noc(C4CC4)n3)CC2)cn1 | 18.2 |
| O=C([C@H]1C[C@H]2CN(c3ncc(F)cn3)C[C@@H]1O2)N1CCOCC1 | 17.7 |
| O=C(CCNC(=O)c1ccoc1)Nc1cc(F)ccc1F | 24.8 |
| Cc1cc(C2CCCN2CC(=O)N(CCC#N)c2ccccc2F)on1 (centres undefined) | 26.8 |
| CC(=O)N1CCN(C(=O)CCn2c(C)nc3ccccc3c2=O)CC1 | 8.665 |
| COCc1noc(CN2C[C@H](C3CC3)[C@@H](N(C)C)C2)n1 | 17.1 |
| OCc1cc2ccccc2nc1N1CCCCC1 | 53.1 |
| CCOC(=O)CCn1cnc2onc(-c3ccc(OC)cc3)c2c1=O | 71.4 |
| Cc1ccc(C(=O)N2CCC3(CCC(=O)N(CCCO)C3)CC2)c(O)c1 | -45 |
| CN(Cc1cccs1)C1CCC[C@@H]2CN(C(=O)c3cnccn3)C[C@H]12 (some centres undefined) | 37.9 |
| COCC1c2nnn(CC3CC3)c2CCN1C(=O)c1cccn1C (centres undefined) | -56.2 |
| Cn1c(C(=O)N2CCOCC2)nc2c1CCN(c1ncccn1)C2 | 14.2 |
| CSc1ncnc(NCc2cccs2)c1C#N | 10.6 |
| Cc1cc(NCCC(=O)NC(C)C)nc(-c2ccncc2)n1 | -2.43 |
| Cc1cccc(CN2CCC3(CC2)CN(c2cnn(C)c2)C(=O)CO3)n1 | 68.3 |
| O=C(c1nn[nH]c1Nc1cccc(Cl)c1)N1CCSCC1 | 8.38 |
| CN1CCCCC12Cc1ccccc1CN(C(=O)c1ccccc1)C2 (centres undefined) | 10.1 |
| CCn1ccnc1CN1CCC(CNC(=O)c2ccc(C)nc2)C1 (centres undefined) | 26.8 |
| Cn1cc(-c2cnc(N3CCOCC3)nc2)cc1C(=O)NCCO | 35.8 |
| CCC(O)CN1CCN(C(=O)c2cnn(-c3ccccc3F)c2)CC1 (centres undefined) | -1.37 |

| SMILES | INHIBITION [%] |
| --- | --- |
| c1ccc(CCN2CCN(C3CCOC4(CCOCC4)C3)CC2)cc1 (centres undefined) | 36.8 |
| CCc1nnsc1C(=O)NCCc1nnc2n1CCC2 | 14.3 |
| Cc1cccc(CN2C(=O)CO[C@@H]3CN(Cc4cnn(C)c4)C[C@H]32)c1 | 45.2 |
| COCC(=O)N1CCC2(CCN(Cc3ccccn3)CC2)CC1 | 56.9 |
| OCCN1CCC(F)(F)C2(CCN(c3cnccn3)C2)C1 (centres undefined) | 16.6 |
| c1ccc2c(c1)COC1(CCCCC1)N2 | -30 |
| Cc1oncc1C(=O)N1CC[C@H]2[C@H](C[C@@H](CN3CCCC3)N2C)C1 | 16.6 |
| CN1CCN(c2ncnc3c2CCN(c2ncc(F)cn2)CC3)CC1 | 24.9 |
| CN(Cc1noc(C2CC2)n1)C1CCN(Cc2nnc(C3CC3)o2)C1 (centres undefined) | 51.6 |
| COc1cccc(CC(C)NC(=O)NC(C)C)c1 (centres undefined) | 30.3 |
| O=C(c1sccc1-n1cnnn1)N1CCC2(CCCCC2)CC1 | 28.1 |
| Cc1cnc2c(c1NCc1ccc(F)cc1)c(=O)n(C)c(=O)n2C | 51.2 |
| CNc1ncccc1CN1CCN(C)CC(C(=O)N(C)C)C1 (centres undefined) | 0.696 |
| O=c1c2cc3c(cc2nnn1Cc1ccccc1)OCCO3 | 15.1 |
| COc1ccc2c(c1)C(C(=O)N(C)CCCc1cnn(C)c1)CC(=O)N2 (centres undefined) | 55.4 |
| CNC(=O)C1CCN(C(=O)c2coc(COc3ccc(OC)cc3)n2)C1 (centres undefined) | -66.3 |
| CCCN1CCN(C(=O)c2ccc3nc(C)oc3c2)[C@H]2CS(=O)(=O)C[C@H]21 | 33 |
| CN(C)c1nc(CNC(=O)Nc2cccc([S+](C)[O-])c2)cs1 (centres undefined) | 12.4 |
| CC(C)C(NC(=O)NCCNc1ncccn1)c1cccs1 (centres undefined) | -6.44 |
| CC(C)[C@H](N)C(=O)N1CCSc2ccccc2C1 | -20.5 |
| CCC[C@@H]1CN(Cc2cc(C#N)n(C)c2C)C[C@H]1NS(C)(=O)=O | 64.4 |
| Cc1cc(C(=O)NC2CCN(CC(N)=O)CC2)nn1C(C)(C)C | -1.54 |
| Cc1c[nH]nc1C1CCCN1Cc1nccn1C (centres undefined) | 18.4 |

| SMILES | INHIBITION [%] |
| --- | --- |
| CC(C)(C)NC(=O)CNc1ccc(Br)cn1 | 25.4 |
| Cn1c(C2CC2)nc2c1CCN(Cc1nc(Cc3ccccc3)no1)C2 | 34.7 |
| Cc1ccc(CN2CC[C@@H](NC(=O)c3cccnc3)[C@H](O)C2)o1 | 31.1 |
| CCS(=O)(=O)c1ccccc1N1CCC(NC(=O)C(C)C)CC1 | -25.8 |
| Cc1cc(C(N)=O)ccc1NC(=O)N1CCN(c2cccs2)CC1 | 65.6 |
| CC(C)[C@H]1CN(c2ccncc2)C[C@@H]1NC(=O)C1(C#N)CCOCC1 | 10.9 |
| CCc1nc(CSCc2csc(CS(C)(=O)=O)n2)cs1 | -29.2 |
| CCN1C(=O)CCC12CCN(C(=O)c1ccco1)CC2 | 27.2 |
| O=C1COc2ccc(Br)cc2CN1CC1CC1 | 0.0996 |
| COCCN(C)c1ccc(NCc2ccsc2)nc1 | 80.8 |
| N[C@@H]1c2ccccc2C2(CCN(c3cccc(C(F)(F)F)n3)CC2)[C@H]1O | 88 |
| CCn1cnc(NC(=O)N2CCC(c3ccc(F)cc3)C2)n1 (centres undefined) | 31.6 |
| Nc1ccnn1C1CCN(Cc2ccccc2)C1 (centres undefined) | 43.1 |
| CN1CCC(c2cccc(C(=O)N(C)C)n2)CC1 | 16.5 |
| Cc1cccc(Nc2ccc(C3CCCCN3)cn2)n1 (centres undefined) | 70.3 |
| COc1cc(CN2CCCC2)ccc1OC12CCCN(CC1)C2 (centres undefined) | -14.7 |
| O=C(c1scc2c1OCCO2)N1CCOC(Cc2cccc(F)c2)C1 (centres undefined) | -22 |
| O=c1c(NCCNCCO)c(N2CCN(Cc3ccccc3)CC2)c1=O | 28.3 |
| CC(=O)NC1CCN(c2nc(N(C)C)nc3c2CCCC3)CC1 | 46.6 |
| CN(C)c1ccc(CC2CCN(c3cnccn3)CC2)nn1 | -18.8 |
| CC(C)[C@@H]1CN(Cc2ccsc2)C[C@H]1NS(=O)(=O)N(C)C | 50.1 |
| Cc1ccc(C(=O)N2CC[C@]3(C[C@@H](OCc4ccccn4)CO3)C2)nc1 | 35.7 |
| Cc1cccc(COC2COC3(CCN(Cc4ccoc4)CC3)C2)n1 (centres undefined) | 11.4 |
